Sampled rows, rich in hits. Any-hit rate of the full collection: about 1.2%.
Mtb bLac sens: beta-lactam sensitization of Mtb H37Rv; M. tuberculosis H37Rv growth with meropenem, percent inhibition; inhibition, % at 25 µM; hit rate 0.27% among 330,000;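 note: growth measured after seven days incubation then overnight dye step; 0% = bacteria only wells and 100% = bacteria with antibiotic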
Sa ugtP lethal: compounds lethal to S. aureus RN4220 ugtP deletion mutant; growth inhibition, % (concentration not given with the values); OD600 growth, 16 h; hit rate 0.54% among 330,000; in the data active = growth inhibition above about 68%;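 note: plate controls were untreated wells for no effect and antibiotic for full effect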
PfHsp40 yeast: restores yeast growth despite PfHsp40 toxicity | S. cerevisiae expressing PfHsp40, growth rescue, ATP luminescence | growth rescue, % at 12.5 µM | hit rate 0.68% among 340,000 | AID 504582; in the data active = growth rescue above about 28%, passing the limit was not always enough;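 note: yeast W303a lacking pdr1 and pdr3 grown in galactose medium; growth measured after three days at 30 °C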
Vc quorum ag-1: inducers of Vibrio cholerae quorum light production without autoinducers; V. cholerae BH1578 lux reporter, luminescence, 6 h; hit rate 0.16% among 350,000; activation, % at 18.7 µM; in the data active = activation mostly above about 9.7%, no sharp cut-off
RN4220 kill: S. aureus RN4220 growth inhibition. OD600, 16 h. inhibition, % (concentration not given with the values). hit rate 0.33% among 330,000. AID 1259311; in the data active = inhibition above about 85%;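 note: plate controls were untreated cells for no effect and reference antibiotic for full effect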
Vc quorum ag-2: quorum light induction in BH1578 reporter strain | shares compounds with Vc quorum ag-1 | V. cholerae BH1578 lux reporter, luminescence, 6 h | activation, % at 50 µM | 620 tested, under 10 active | AID 602243
The depositor's hits bear a star; i = inactive; x = not tested or not shown. Unless noted, the rule behind the calls is not given here.

SMILES	Mtb bLac sens	Sa ugtP lethal	PfHsp40 yeast	Vc quorum ag-1	RN4220 kill	Vc quorum ag-2
COc1cc(C=NNC(=O)CSc2nc3ccccc3n2C)cc(OC)c1OC	x	2.7	x	x	7.3	x
CC1CCCN(C(=O)c2ccc3c(=O)n(Cc4ccc5c(c4)OCO5)c(=S)[nH]c3c2)C1 (stereo unspecified)	2.1	24.1	2.1	1.8	-12.6	4.0
O=C(CSc1ccc(-c2cccc([N+](=O)[O-])c2)nn1)NCc1ccccc1	-7.8	18.7	2.0	-0.5	1.8	x
CCN(CCNC(=O)C1CCCN(S(=O)(=O)CC)C1)c1ccccc1 (stereo unspecified)	-5.2	-1.5	0.0	12.5	-12.0	0.2
Cc1[nH]c2ccccc2c1C=NNc1ccc([N+](=O)[O-])cc1S(=O)(=O)Nc1ccc(Cl)cc1	x	7.7	x	x	1.5	x
COc1ccc(CNC(=O)C(C)C2C[C@@]2(C)C(NC(=O)OCc2ccccc2)c2ccccc2)cc1OC (stereo partly specified)	x	0.3	x	x	-8.2	x
Cc1cccc(NC=Cc2onc(C)c2[N+](=O)[O-])c1	x	-3.6	x	x	7.8	x
FC(F)(F)c1cccc(Sc2cc(C(F)(F)F)nc(-c3ccccn3)n2)c1	2.2	3.2	-2.0	x	-5.4	x
C=CCNC(=S)N=c1ccccn1C	x	0.0	x	x	2.8	x
CC(=O)OCC1=C(C(=O)O)N2C(=O)[C@@H](NC(=O)Cc3ccccc3)[C@H]2SC1	x	x	-0.4	0.9	x	x
COc1cc(C2(c3ccc(O)c(OC)c3)C(=O)N(C)c3ccc(Br)cc32)ccc1O	-2.5	-1.4	1.9	-0.4	2.4	x
Cc1ccc(-c2c(C(=O)NN=Cc3cccc(Cl)c3)nnn2-c2nonc2N)cc1	x	36.6	x	x	84.9	x
O=P(NCc1ccccc1)(OCc1ccccc1)OCc1ccccc1	x	x	0.3	-2.3	x	x
Cc1cc(C)nc(NC(N)=NCCc2ccccc2)n1	x	-4.3	1.4	i	6.5	x
CC(=O)N1CCN(C(=O)COc2ccc(Br)cc2)CC1	-4.1	22.6	0.7	16.7*	22.6	-0.1
CC(=O)Nc1ccc(Nc2nc(C)nc3c2oc2ccccc23)cc1	3.7	-14.2	2.0	16.7*	-1.7	11.9
O=S(=O)(NC1CCCCCCC1)OCC(Cl)(Cl)Cl	0.2	6.8	9.1	i	11.2	x
CCc1nc(NCCCN2CCOCC2)c2oc3ccccc3c2n1	-11.3	3.0	2.7	12.5	5.7	0.1
COc1ccc(S(=O)(=O)N2CCOCC2)cc1NC(=O)CSc1nnc(C2CC2)n1C1CC1	-2.6	4.5	0.7	40.6*	7.1	0.9
CCCS(=O)(=O)N1CCCC(C(=O)NCCCN(C)c2ccccc2)C1 (stereo unspecified)	-8.9	1.2	1.8	16.7*	-17.0	-0.2
Cc1nnc2c3ccccc3c(-c3ccc(O)cc3)nn12	-12.3	-6.0	-0.9	83.9*	-4.0	412.5
O=C(NCc1ccccc1)C1CCCN(S(=O)(=O)c2cccnc2)C1 (stereo unspecified)	-5.3	2.8	-1.9	25.4	1.9	0.0
Cc1ccc(C)c(C(=O)CN2C(=O)NC3(CCCCCC3)C2=O)c1	x	-0.6	-0.5	12.5	2.8	0.1
COc1ccc(C(=O)N2CCC(C(=O)c3ccc(F)cc3)CC2)cc1	-6.1	-0.7	0.0	16.7*	6.3	1.0
COC(=O)[C@@]12CCCN1C(c1ccc(SC3CCCCC3)cc1)C1C(=O)N(C)C(=O)C12 (stereo partly specified)	x	5.8	x	x	5.3	x
SMILES	Mtb bLac sens	Sa ugtP lethal	PfHsp40 yeast	Vc quorum ag-1	RN4220 kill	Vc quorum ag-2
O=C(CN1CCCC1)NN=Cc1ccc(-c2cccc(Cl)c2)o1	x	-7.7	x	x	7.6	x
COC(=O)c1nnn(-c2nonc2N)c1CSc1nc2ccccc2s1	2.6	7.2	2.9	25.0*	-3.9	0.1
O=C(COC(=O)c1ccc(Cl)nc1)Nc1ccc2ccccc2c1	x	1.5	-0.4	14.3	2.0	0.2
CN(CC(=O)Nc1ccc(F)c(F)c1F)C(=O)C1CCC1	-7.2	4.4	0.8	25.0*	4.4	3.0
Cc1cc(OC(F)F)ccc1NC(=S)NCCc1ccccc1	-5.5	1.2	-1.1	12.5	0.4	-0.3
CCC(CCC(=O)Nc1cccc(C(=O)O)c1)C(=O)O (stereo unspecified)	3.7	1.2	-0.3	16.7*	-7.5	0.5
CCOc1ccc(CCNC(=O)COC(=O)Cc2ccc(F)cc2)cc1OCC	-9.2	13.2	-1.1	14.3	3.3	2.6
O=C(Nc1cccc(-c2ccc(N3CCOCC3)nn2)c1)c1ccccc1Cl	2.2	8.1	-0.8	14.3	7.8	0.6
Cc1cc2oc(=O)cc(CN3CCC(C)CC3)c2cc1Cl	28.9	-4.9	-1.3	26.2*	-0.1	4.0
CCCCC(CC(=O)c1ccccc1)C(OC(C)=O)C(=O)Oc1c(C(C)C)cccc1C(C)C (stereo unspecified)	x	2.2	x	x	5.2	x
O=C(c1cc2cc(Cl)ccc2oc1=O)N1CCOCC1	-8.9	1.0	-0.2	7.6	0.8	4.1
CCOCCCNC(=O)C(NC(=O)CNC(=O)c1ccccc1)c1ccccc1 (stereo unspecified)	1.1	1.6	-0.8	27.8*	-0.3	0.2
Cc1nc2ncnn2c(C)c1Cc1c(Cl)cccc1Cl	-2.1	-4.2	10.6	94.0*	1.5	17.9
COC(=O)[C@H]1C[C@H](C(=O)O)[C@@H](C)C1(C)C	4.1	x	-1.5	25.1	x	0.1
CCCN(C(=O)c1cccc(S(=O)(=O)N2CCN(Cc3ccccc3)CC2)c1)C1CCS(=O)(=O)C1 (stereo unspecified)	-10.6	0.6	0.1	i	-0.9	x
O=c1c2cc(N3CCOCC3)ccc2[nH]c(=S)n1CC1CCCO1 (stereo unspecified)	2.9	-2.1	1.1	12.5	2.4	-0.1
COC(=O)c1ccccc1NC(=O)Cn1cc2c(n1)CCC(C)C2 (stereo unspecified)	-9.9	3.1	0.9	30.2*	1.5	28.0
CCCS(=O)(=O)N1CCCC(C(=O)NCc2ccc(C)cc2)C1 (stereo unspecified)	-12.1	0.4	-0.9	12.5	-11.0	0.0
COc1ccc(CN(C)C(=O)CCN2C(=O)c3ccccc3C2=O)c(OC)c1OC	-0.9	5.1	0.9	i	4.4	x
CC1CCC(C(C)C)C(OC(=O)C[n+]2cccc(C(N)=O)c2)C1 (stereo unspecified)	-14.8	-1.1	0.1	-3.4	-0.1	x
CN(/N=C/c1ccc(Cl)cc1Cl)c1ncc(Cl)cc1C(F)(F)F	-4.7	x	-0.8	-0.7	x	x
Cc1ccccc1C(=O)Nc1ccc(-c2nc3ccc(C(=O)c4ccccc4)cc3[nH]2)cc1	99.2	-7.0	2.9	12.5	24.0	0.0
COc1ccc(NC(=O)CN(C)C(=O)c2cccc(S(=O)(=O)N3CCN(C)CC3)c2)cc1	-8.8	11.4	-0.7	9.3	2.1	0.1
CC1C(=O)OC2C(O)C34C5CC(C(C)(C)C)C36C(OC(=O)C6O)OC4(C(=O)O5)[C@@]12O (stereo partly specified)	x	-6.4	x	x	16.9	x
